Laboratory results reported in PubChem BioAssay (Tox21).
Results filed as inconclusive are left out. The source made the active and inactive calls. Unless noted, the call rests on the fitted dose curve.

How the values were obtained:
[1] = qHTS assay to identify small molecule agonists of the sonic hedgehog signaling (Shh) pathway (AID 1259368); further: series mostly up to about 92 µM; nearly all actives have a fitted effect of over 15% in size
In short: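 NIH/3T3-derived 3T3Gli1-Luc cells carrying a stably integrated Gli1 response element–firefly luciferase reporter were plated, left 4 hr at 37 C, then given compounds in DMSO for 24 hr. Luminescence was read 30 min after adding luciferase reagent.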

[2] = qHTS assay to identify small molecule antagonists of the sonic hedgehog signaling (Shh) pathway (AID 1259369); further: nearly all actives have a fitted effect of over 45% in size
In short: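 NIH/3T3-derived 3T3Gli1-Luc cells with stably integrated Gli1-Luc reporter were preincubated 4hr at 37 C, then given compounds in DMSO plus Shh conditioned medium and incubated 24hr. Firefly luciferase luminescence read after 30min reagent at room temperature.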

[3] = target: Estrogen receptor beta (Homo sapiens) (UniProt Q92731); test: qHTS assay to identify small molecule agonists of the estrogen receptor beta (ER-beta) signaling pathway (AID 1259377; active means well fitted activation curve with a large enough effect in the signal ratio in the repeat runs, not every such curve was filed as active; the % refers to the signal ratio)
Chain of Estrogen receptor beta (Homo sapiens) (Q92731 whole entry, looked up): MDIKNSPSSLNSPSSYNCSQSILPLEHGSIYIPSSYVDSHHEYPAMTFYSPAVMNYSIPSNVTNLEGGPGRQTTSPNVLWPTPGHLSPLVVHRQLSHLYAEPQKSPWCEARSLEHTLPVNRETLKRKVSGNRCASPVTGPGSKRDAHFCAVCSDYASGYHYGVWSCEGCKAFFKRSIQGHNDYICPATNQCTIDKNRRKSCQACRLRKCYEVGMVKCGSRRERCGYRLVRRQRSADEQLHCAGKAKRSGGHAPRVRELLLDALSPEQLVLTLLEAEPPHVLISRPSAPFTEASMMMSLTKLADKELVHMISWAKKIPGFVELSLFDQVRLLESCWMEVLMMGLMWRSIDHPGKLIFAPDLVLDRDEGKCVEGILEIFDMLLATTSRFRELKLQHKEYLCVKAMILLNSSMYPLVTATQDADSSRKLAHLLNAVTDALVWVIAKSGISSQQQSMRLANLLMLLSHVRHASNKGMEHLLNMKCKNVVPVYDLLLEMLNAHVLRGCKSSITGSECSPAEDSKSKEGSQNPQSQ
In short: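 Read-out: beta-lactamase FRET fluorescence. Cell line: ER-beta-UAS-bla HEK293T in 2% charcoal-stripped FBS. Exposure: 16 hr at 37C. Substrate step: 2 h at room temperature.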

[4] = target: Estrogen receptor beta (Homo sapiens) (UniProt Q92731); test: qHTS assay to identify small molecule antagonists of the estrogen receptor beta (ER-beta) signaling pathway (AID 1259378; active means well fitted inhibition curve with a large enough effect in the signal ratio in the repeat runs, not every such curve was filed as active; the % refers to the signal ratio)
In short: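 Antagonist mode: compounds added to beta-lactamase reporter HEK293T ER-beta-UAS cells stimulated with E2 (1nM final), 16 hr at 37C. LiveBLAzer B/G FRET substrate, 2 hours room temperature, fluorescence read-out.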

[5] = qHTS assay to identify small molecule agonists of the androgen receptor (AR) signaling pathway in the presence of an antagonist - cell viability counter screen (AID 1259379; active means well fitted curve in the direction sought with a large enough effect in the repeat runs; an effect the other way counts as inactive or inconclusive; further: series mostly up to about 92 µM; nearly all actives have a fitted effect of over 25% in size)
In short: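 MDA-kb2 human breast carcinoma cells (stable MMTV-luciferase, AR/GR responsive) were seeded 3,000 cells/well, pre-incubated 5 hr at 37C without CO2, then given 3.0uM nilutamide and compounds at 15 concentrations for 16 hr. Viability was read by CellTiter-Fluor fluorescence.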

[6] = qHTS assay to identify small molecule agonists of the estrogen receptor beta (ER-beta) signaling pathway - cell viability counter screen (AID 1259380; active means well fitted curve in the direction sought with a large enough effect in the repeat runs; an effect the other way counts as inactive or inconclusive; further: nearly all actives have a fitted effect of over 30% in size)
In short: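 ER-beta-UAS-bla HEK293T cells in medium with 2% charcoal-stripped FBS were preincubated 6 hr at 37C, dosed with compound in DMSO for 16 hr, then after the bla read, CellTiter-Glo was added for 30 min at room temperature; luminescence recorded.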

[7] = target: Androgen receptor (Homo sapiens) (UniProt P10275); test: qHTS assay to identify small molecule agonists of the androgen receptor (AR) signaling pathway in the presence of an antagonist (AID 1259381); further: nearly all actives have a fitted effect of over 15% in size
Chain of Androgen receptor (Homo sapiens) (P10275 whole entry, looked up): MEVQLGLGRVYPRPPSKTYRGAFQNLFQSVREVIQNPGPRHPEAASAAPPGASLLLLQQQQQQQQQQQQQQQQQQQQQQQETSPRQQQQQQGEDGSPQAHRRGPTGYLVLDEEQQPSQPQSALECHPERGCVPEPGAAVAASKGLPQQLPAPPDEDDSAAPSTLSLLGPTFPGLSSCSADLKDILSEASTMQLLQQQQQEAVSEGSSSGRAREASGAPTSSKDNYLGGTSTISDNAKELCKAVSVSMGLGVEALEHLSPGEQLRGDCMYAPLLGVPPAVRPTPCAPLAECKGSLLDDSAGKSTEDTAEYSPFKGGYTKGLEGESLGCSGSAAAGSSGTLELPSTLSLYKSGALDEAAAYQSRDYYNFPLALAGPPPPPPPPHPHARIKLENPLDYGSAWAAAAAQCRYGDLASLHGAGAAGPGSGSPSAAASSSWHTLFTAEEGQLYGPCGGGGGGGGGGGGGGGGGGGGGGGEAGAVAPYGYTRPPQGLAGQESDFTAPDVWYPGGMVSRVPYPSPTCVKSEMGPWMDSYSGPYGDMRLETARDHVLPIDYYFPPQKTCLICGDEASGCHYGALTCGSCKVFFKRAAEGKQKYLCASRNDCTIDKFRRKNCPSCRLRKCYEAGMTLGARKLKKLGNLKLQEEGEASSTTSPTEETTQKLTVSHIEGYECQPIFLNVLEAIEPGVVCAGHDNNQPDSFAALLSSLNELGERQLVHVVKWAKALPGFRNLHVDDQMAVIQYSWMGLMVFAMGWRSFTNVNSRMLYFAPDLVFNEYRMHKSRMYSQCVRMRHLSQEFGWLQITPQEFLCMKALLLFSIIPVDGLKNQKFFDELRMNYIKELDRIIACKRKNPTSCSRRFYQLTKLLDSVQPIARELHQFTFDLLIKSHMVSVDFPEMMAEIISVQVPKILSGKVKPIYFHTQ
In short: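 MDA-kb2 human breast carcinoma cells carrying an MMTV-luciferase reporter (AR- and GR-responsive) were treated with compounds at 15 concentrations plus 3.0uM final nilutamide for 16hr at 37C without CO2; luminescence was read after ONE-Glo addition.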

[8] = qHTS assay to identify small molecule antagonists of the estrogen receptor beta (ER-beta) signaling pathway - cell viability counter screen (AID 1259382; active means well fitted curve in the direction sought with a large enough effect in the repeat runs; an effect the other way counts as inactive or inconclusive;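 further: HEK293T cells carrying ER-beta-UAS-bla reporter stimulated with estradiol; series mostly up to about 92 µM; nearly all actives have a fitted effect of over 55% in size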)
In short: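 ER-beta-UAS-bla HEK293T cells (2,000/well, 2% charcoal-stripped FBS) were pre-incubated 6 hr at 37C, then given compound plus 1nM final 17-beta-estradiol for 16 hr. Viability was read in the same wells by CellTiter-Glo luminescence after 30 min at room temperature.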

[9] = qHTS assay to identify small molecule agonists or antagonists of the thyroid stimulating hormone receptor (TSHR) signaling pathway - wild type cell line counter screen (AID 1259384)
In short: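 Counter screen in untransfected Hek293: compounds (15-point titration, triplicate) plus phosphodiesterase inhibitor Ro20-1724 added after 18 h plating; 30 min RT. Intracellular cAMP via competitive d2/cryptate immunoassay, 1 h incubation.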

[10] = target: Thyrotropin receptor (Homo sapiens) (UniProt P16473); test: qHTS assay to identify small molecule antagonists of the thyroid stimulating hormone receptor (TSHR) signaling pathway (AID 1259385); further: nearly all actives have a fitted effect of over 20% in size
Chain of Thyrotropin receptor (Homo sapiens) (P16473 whole entry, looked up): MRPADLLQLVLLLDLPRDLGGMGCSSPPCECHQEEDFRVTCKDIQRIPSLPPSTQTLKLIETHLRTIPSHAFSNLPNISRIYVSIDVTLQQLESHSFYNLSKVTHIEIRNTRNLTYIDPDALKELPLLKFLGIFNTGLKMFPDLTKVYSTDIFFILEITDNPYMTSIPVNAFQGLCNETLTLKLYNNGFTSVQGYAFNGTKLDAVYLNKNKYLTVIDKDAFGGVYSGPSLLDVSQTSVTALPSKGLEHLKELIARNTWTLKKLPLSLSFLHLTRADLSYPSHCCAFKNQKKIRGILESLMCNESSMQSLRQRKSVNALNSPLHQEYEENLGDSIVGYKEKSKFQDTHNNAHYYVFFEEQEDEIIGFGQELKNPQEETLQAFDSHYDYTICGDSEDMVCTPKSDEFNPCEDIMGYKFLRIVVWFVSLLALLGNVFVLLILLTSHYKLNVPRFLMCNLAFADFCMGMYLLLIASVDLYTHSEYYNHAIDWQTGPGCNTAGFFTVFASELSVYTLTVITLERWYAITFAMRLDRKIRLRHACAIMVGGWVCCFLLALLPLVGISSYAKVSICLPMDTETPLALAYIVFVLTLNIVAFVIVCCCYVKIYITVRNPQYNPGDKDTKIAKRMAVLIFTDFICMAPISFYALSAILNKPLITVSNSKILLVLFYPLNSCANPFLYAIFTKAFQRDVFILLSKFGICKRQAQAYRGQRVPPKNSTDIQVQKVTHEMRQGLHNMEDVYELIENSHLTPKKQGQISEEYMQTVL
In short: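 Antagonist mode: compound-treated TSHR-expressing HEK293 cells were stimulated with 1.5 ng/mL TSH (final) in presence of Ro20-1724 for 30 min at RT. HTRF cAMP detection after 1 h; each compound tested at 15 concentrations, triplicate.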

[11] = qHTS assay to identify small molecule agonists of the estrogen receptor alpha (ER-alpha) signaling pathway in the presence of an antagonist - cell viability counter screen (AID 1259386; active means well fitted curve in the direction sought with a large enough effect in the repeat runs; an effect the other way counts as inactive or inconclusive;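 further: series mostly up to about 92 µM; cells exposed to compounds for 22 h at 37 °C before the viability read; nearly all actives have a fitted effect of over 30% in size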)
In short: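 VM7Luc4E2 cells (endogenous full-length ER-alpha, 4×ERE-luciferase) were held 5 days in phenol red-free medium with 10% charcoal-stripped FBS, plated, then given 10.0nM ICI-182,780 and compounds at 15 concentrations for 22hr at 37C; viability read by CellTiter-Fluor fluorescence.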

[12] = target: Progesterone receptor (Homo sapiens) (UniProt P06401); test: qHTS assay to identify small molecule agonists of the progesterone receptor (PR) signaling pathway (AID 1346784); further: nearly all actives have a fitted effect of over 30% in size
Chain of Progesterone receptor (Homo sapiens) (P06401 whole entry, looked up): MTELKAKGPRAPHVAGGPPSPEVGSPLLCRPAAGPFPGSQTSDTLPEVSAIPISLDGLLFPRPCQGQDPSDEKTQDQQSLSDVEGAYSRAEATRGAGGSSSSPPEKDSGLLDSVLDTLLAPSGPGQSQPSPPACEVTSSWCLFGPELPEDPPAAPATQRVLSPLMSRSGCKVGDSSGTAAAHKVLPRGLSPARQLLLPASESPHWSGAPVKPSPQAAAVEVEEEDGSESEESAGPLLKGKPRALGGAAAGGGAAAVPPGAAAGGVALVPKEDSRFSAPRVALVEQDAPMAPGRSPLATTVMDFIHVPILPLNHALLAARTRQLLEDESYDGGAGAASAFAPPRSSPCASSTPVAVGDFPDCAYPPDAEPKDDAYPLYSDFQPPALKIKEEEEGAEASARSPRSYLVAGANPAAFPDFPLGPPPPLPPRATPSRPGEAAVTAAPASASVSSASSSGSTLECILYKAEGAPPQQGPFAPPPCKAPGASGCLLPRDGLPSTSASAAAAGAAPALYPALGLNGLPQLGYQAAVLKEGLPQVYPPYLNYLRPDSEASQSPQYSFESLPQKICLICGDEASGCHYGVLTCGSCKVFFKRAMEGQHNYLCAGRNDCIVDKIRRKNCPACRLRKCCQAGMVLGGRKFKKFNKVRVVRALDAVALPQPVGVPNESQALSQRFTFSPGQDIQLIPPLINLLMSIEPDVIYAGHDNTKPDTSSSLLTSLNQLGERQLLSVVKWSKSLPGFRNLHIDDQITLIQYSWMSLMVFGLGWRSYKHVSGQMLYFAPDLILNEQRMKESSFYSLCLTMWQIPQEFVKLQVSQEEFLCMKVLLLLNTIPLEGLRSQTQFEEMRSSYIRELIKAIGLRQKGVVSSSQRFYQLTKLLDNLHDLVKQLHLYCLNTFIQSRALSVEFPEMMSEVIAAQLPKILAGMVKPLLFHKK
In short: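 Compounds were tested for PR agonism in HEK 293T cells bearing a beta-lactamase gene under UAS control. Treatment lasted 16 hr at 37C; signal came from fluorescence of a FRET substrate.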

[13] = target: Progesterone receptor (Homo sapiens) (UniProt P06401); test: qHTS assay to identify small molecule antagonists of the progesterone receptor (PR) signaling pathway (AID 1346795; active means well fitted inhibition curve with a large enough effect in the signal ratio in the repeat runs, not every such curve was filed as active; the % refers to the signal ratio)
In short: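 In HEK293T cells bearing the PR-UAS-bla reporter, compound effects on promegestone-driven (1 nM) beta-lactamase expression are assessed after 16 hr using a fluorescent FRET substrate incubated 2 hr at room temperature.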

[14] = qHTS assay to identify small molecule antagonists of the progesterone receptor (PR) signaling pathway - cell viability counter screen (AID 1346798; active means well fitted curve in the direction sought with a large enough effect in the repeat runs; an effect the other way counts as inactive or inconclusive; further: series mostly up to about 92 µM; nearly all actives have a fitted effect of over 50% in size)
In short: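 Following a 4 hr attachment, PR-UAS-bla HEK293T cells in charcoal-stripped FBS medium were exposed to compounds with R5020 for 16 hr; CellTiter-Glo was added and luminescence read after 30 min at room temperature.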

[15] = qHTS assay to identify small molecule agonists of the progesterone receptor (PR) signaling pathway - cell viability counter screen (AID 1346799); further: nearly all actives have a fitted effect of over 45% in size
In short: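 Here, 3,000 PR-UAS-bla HEK293T cells per well were treated with compounds for 16 hr after a 6 hr preincubation at 37C and 5% CO2; cell viability is the CellTiter-Glo luminescence signal.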

[16] = qHTS assay to identify small molecule antagonists of the TGF-beta/Smad signaling pathway - cell viability counter screen (AID 1346824; active means well fitted curve in the direction sought with a large enough effect in the repeat runs; an effect the other way counts as inactive or inconclusive; further: nearly all actives have a fitted effect of over 50% in size)
In short: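 Cytotoxicity counter-screen run in the same wells as the beta-lactamase Smad reporter read: CellTiter-Glo luminescence after 30 min at room temperature. HEK 293T SBE-bla cells had 5 hr compound exposure at 37 C with TGF-beta1 (0.25 ng/mL stock).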

[17] = qHTS assay to identify small molecule agonists of the TGF-beta/Smad signaling pathway - cell viability counter screen (AID 1346829; active means well fitted curve in the direction sought with a large enough effect in the repeat runs; an effect the other way counts as inactive or inconclusive; further: top concentration of the series differs between compounds; nearly all actives have a fitted effect of over 45% in size)
In short: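 Same-well cytotoxicity: CellTiter-Glo added after the 2 hr room-temperature beta-lactamase substrate step, luminescence measured 30 min later; cells had 5 hr of compound at 37 C.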

[18] = qHTS assay to identify small molecule agonists of the TGF-beta/Smad signaling pathway (AID 1346859; active means well fitted activation curve with a large enough effect in the signal ratio in the repeat runs, not every such curve was filed as active; the % refers to the signal ratio; further: series mostly up to about 77 µM)
In short: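 Each well held 4,000 SBE-bla HEK 293T cells incubated overnight before compound addition; 5 hr later the cleavable FRET substrate went on for 2 hr at room temperature, and fluorescence was read at two emissions.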

[19] = target: Thyrotropin-releasing hormone receptor (Homo sapiens) (UniProt P34981); test: qHTS assay to identify small molecule antagonists of the thyrotropin-releasing hormone receptor (TRHR) signaling pathway (AID 1346877; active means well fitted inhibition curve with a large enough effect in the repeat runs, not every such curve was filed as active; further: series mostly up to about 51 µM)
Chain of Thyrotropin-releasing hormone receptor (Homo sapiens) (P34981 whole entry, looked up): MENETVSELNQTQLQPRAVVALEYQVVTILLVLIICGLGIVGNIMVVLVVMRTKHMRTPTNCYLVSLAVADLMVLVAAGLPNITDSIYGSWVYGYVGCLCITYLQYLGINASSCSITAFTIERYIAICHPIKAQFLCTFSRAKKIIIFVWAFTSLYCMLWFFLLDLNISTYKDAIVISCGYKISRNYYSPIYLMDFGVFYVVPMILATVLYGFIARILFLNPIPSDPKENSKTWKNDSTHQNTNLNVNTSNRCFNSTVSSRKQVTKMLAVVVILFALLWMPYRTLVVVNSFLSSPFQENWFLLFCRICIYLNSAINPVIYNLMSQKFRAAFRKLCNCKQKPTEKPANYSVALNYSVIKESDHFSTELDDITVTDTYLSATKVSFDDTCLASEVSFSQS
In short: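 TRHR-expressing HEK293 cells were seeded, cultured 18 h at 37 °C, then loaded with calcium dye for 2 h. Compounds were pre-incubated 5 min at room temperature before 1 nM TRH (final) was added, and kinetic fluorescence was recorded for 3 min.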

[20] = target: Estrogen receptor (Homo sapiens) (UniProt P03372); test: qHTS assay to identify small molecule agonists of the estrogen receptor alpha (ER-alpha) signaling pathway in the presence of an antagonist (AID 1259383); further: top concentration of the series differs between compounds; nearly all actives have a fitted effect of over 15% in size
Chain of Estrogen receptor (Homo sapiens) (P03372 whole entry, looked up): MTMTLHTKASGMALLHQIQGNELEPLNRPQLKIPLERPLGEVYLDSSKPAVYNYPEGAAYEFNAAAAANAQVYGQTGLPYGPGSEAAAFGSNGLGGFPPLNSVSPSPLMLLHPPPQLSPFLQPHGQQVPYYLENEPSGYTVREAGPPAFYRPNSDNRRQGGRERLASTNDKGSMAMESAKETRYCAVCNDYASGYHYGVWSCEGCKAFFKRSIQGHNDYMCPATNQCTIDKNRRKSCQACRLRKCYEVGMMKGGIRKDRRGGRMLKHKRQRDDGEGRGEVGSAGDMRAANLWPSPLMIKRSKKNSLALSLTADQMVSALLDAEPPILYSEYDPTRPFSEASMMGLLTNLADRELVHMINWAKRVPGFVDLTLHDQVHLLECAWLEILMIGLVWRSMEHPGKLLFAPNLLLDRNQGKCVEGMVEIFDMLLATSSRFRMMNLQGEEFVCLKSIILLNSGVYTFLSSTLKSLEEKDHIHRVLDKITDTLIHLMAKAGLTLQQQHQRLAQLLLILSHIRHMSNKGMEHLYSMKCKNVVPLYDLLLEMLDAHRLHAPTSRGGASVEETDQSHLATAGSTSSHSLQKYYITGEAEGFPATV
In short: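 VM7Luc4E2 cells (endogenous full-length ER-alpha, 4×ERE-luciferase) were precultured 5 days in phenol red-free medium with 10% charcoal-stripped FBS, given 10.0nM ICI-182,780 (final), then treated with compounds at 15 concentrations for 22hr at 37C; luminescence read with ONE-Glo.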
On the % scale 0 is the no-effect control and ±100 the full control effect.

COc1ccc(OC)c(Cl)c1
inactive: outcome [1] | Potency [2] | Potency [3] | outcome [4] | Potency [5] | Potency [6] | Potency [7] | outcome [8] | outcome [9] | outcome [10] | Potency [11] | Potency [12] | Potency [13] | Potency [14] | Potency [15] | outcome [16] | outcome [17] | outcome [18] | outcome [19]

CC(C)C(=O)OCc1cccc(OC(=O)[C@@H]2N3C(=O)[C@@H](NC(=O)Cc4ccccc4)[C@H]3SC2(C)C)c1
inactive: outcome [1] | Potency [2] | Potency [3] | outcome [4] | Potency [5] | Potency [6] | Potency [7] | outcome [20] | outcome [10] | Potency [11] | Potency [12] | Potency [13] | Potency [14] | Potency [15] | outcome [16] | outcome [17] | outcome [18] | outcome [19]

C=COCCOCCOCCOC=C
inactive: outcome [1] | Potency [2] | Potency [3] | outcome [4] | Potency [5] | Potency [6] | Potency [7] | outcome [9] | outcome [10] | Potency [11] | Potency [12] | Potency [13] | Potency [14] | Potency [15] | outcome [16] | outcome [17] | outcome [18] | outcome [19]

Cc1ccc2c(c1)OCC(=O)CO2
inactive: outcome [1] | Potency [2] | Potency [3] | outcome [4] | Potency [5] | Potency [6] | outcome [8] | outcome [20] | outcome [9] | outcome [10] | Potency [11] | Potency [12] | Potency [13] | Potency [14] | Potency [15] | outcome [16] | outcome [17] | outcome [18] | outcome [19]

CCCCCCCCC1CCC(=O)O1 (centres undefined)
inactive: outcome [1] | Potency [2] | Potency [3] | outcome [4] | Potency [5] | Potency [6] | outcome [8] | outcome [20] | outcome [9] | outcome [10] | Potency [12] | Potency [13] | Potency [14] | Potency [15] | outcome [16] | outcome [17] | outcome [18] | outcome [19]

Cc1nc2n(c(=O)c1CCN1CCC(c3noc4cc(F)ccc34)CC1)CCC[C@H]2O
inactive: activity change [1] -0.0213% [at 18.9 µM] | activity change, negative = inhibition [2] -4.73% [at 19 µM] | activation [3] 1.63% [at 19 µM] | activity, negative = inhibition [4] 0.444% [at 19 µM] | activity change, negative = cytotoxicity [5] -2.37% [at 19 µM] | activity change, negative = cytotoxicity [6] -7.67% [at 19 µM] | activity change, negative = cytotoxicity [8] 1.75% [at 19 µM] | activation [20] 0% [at 19 µM] | cAMP activity change [9] -2.33% [at 18.9 µM] | activity change, negative = inhibition [10] -7.26% [at 19 µM] | activity change, negative = cytotoxicity [11] -2.18% [at 19 µM] | activation [12] -1.98% [at 19 µM] | activity change, negative = inhibition [13] 1.27% [at 18.9 µM] | activity change, negative = cytotoxicity [14] -12.9% [at 18.9 µM] | activity change, negative = cytotoxicity [15] -13.8% [at 19 µM] | viability change, negative = cytotoxic [16] 1.49% [at 15.8 µM] | activity change, negative = cytotoxicity [17] -1.25% [at 15.8 µM] | activation [18] 0.469% [at 15.8 µM] | activity, negative = inhibition [19] -5.29% [at 10.5 µM]

CNS(=O)(=O)CCc1ccc2[nH]cc(C3CCN(C)CC3)c2c1
inactive: outcome [1] | Potency [2] | Potency [3] | outcome [4] | Potency [5] | Potency [6] | outcome [8] | outcome [20] | outcome [9] | outcome [10] | Potency [12] | Potency [13] | Potency [14] | Potency [15] | outcome [16] | outcome [17] | outcome [18] | outcome [19]
